High-throughput results: PubChem BioAssay, Broad Institute
Many of the other results were omitted from the sample, so hits are more common in it than they were.
BL2 CD40 inh: CD40 pathway inhibition in BL2 cells. BL2 NF-kB luciferase reporter, CD40L-induced, 4 h. inhibition, % at 10 µM. 83,000 compounds, 0.94% hits. AID 1053188;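 active = mean inhibition of at least 50% with a set share of replicates also reaching that level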;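 also: 0% = neutral control wells and 100% = IKK inhibitor VII at 50 µM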
* = called active by the depositor; [ ] = dose if it differs, or a comment.

SMILES	BL2 CD40 inh
O=C(NC(=O)c1ccccc1)Nc1ccccn1	108*
O=C(c1cnccn1)N1CC(=O)N2[C@H](CO)[C@@H](c3ccc(/C=C/c4ccccc4)cc3)[C@@H]2C1	-21[25 µM]
CC(=NNc1nc2ccccc2s1)c1ccncn1	63*
CCC1(c2ncc[nH]2)Cc2ccccc2O1 (centres undefined)	-4[25 µM]
O=C(Cc1cccc([N+](=O)[O-])c1)Nc1ccccc1	-2
COc1cccc(NC(=O)N2CC(=O)N3[C@H](CO)[C@@H](c4ccc(C#CCC5CCCC5)cc4)[C@@H]3C2)c1	23[25 µM]
CCc1nc2ccccc2n1Cc1ccc(OC)c(OC)c1	5
COCCCNC(=O)c1ccc([N+](=O)[O-])c(Cl)c1	21
COc1ccc(-c2cc(-c3ccccc3)c(C#N)c(S(C)=O)n2)cc1 (centres undefined)	76*
C[C@H](CO)N1C[C@H](C)[C@H](CN(C)S(=O)(=O)CC(F)(F)F)OCc2ccccc2-c2c(n(C)c3ccccc23)C1=O	4[25 µM]
COc1ccc2c3c([nH]c2c1)[C@@H](CO)N(Cc1ccccc1F)CC31CCN(CC2CC2)CC1	6
Cn1c(SC/C=C/c2ccccc2)nnc1-c1cccnc1	5
CC(=O)N(C)C[C@H]1Oc2ccc(NC(=O)NC(C)C)cc2CC(=O)N(C)C[C@@H]1C	3
CC(C)NC(=O)Nc1cccc2c1O[C@@H](CN(C)C(=O)NC(C)C)[C@H](C)CN(C)C2=O	-2
CCCC(CC)Sc1nc2c([nH]1)c(=S)n(C)c(=O)n2C (centres undefined)	-45
Nc1ccc(-c2cccc3c(=O)cc(N4CCOCC4)oc23)cc1	58*[25 µM]
CC(=NNC(=S)Nc1ccc(C)cc1)c1ccccn1	77*
N#C[C@H]1[C@@H](c2ccccc2)[C@@H](CO)N1C(=O)Cc1ccccc1	9[25 µM]
COc1cc(/C=N/n2cnnc2)ccc1OCC(=O)N1CCOCC1	6
CC(OC(=O)c1ccccn1)C(=O)Nc1ccc2c(c1)OCCO2 (centres undefined)	-1
Cc1ccc(S(=O)(=O)c2c(C)cc(C)nc2N2CCCCC2)cc1	13
COc1ccc(C#Cc2ccc([C@@H]3[C@H]4CN(C(=O)c5ccc(F)cc5)CC(=O)N4[C@H]3CO)cc2)cc1	2[25 µM]
CC(C)NC(=O)N(C)C[C@@H]1Oc2ccc(NS(C)(=O)=O)cc2C(=O)N(C)C[C@H]1C	5
C[C@H]1CN([C@@H](C)CO)C(=O)CCCn2cc(nn2)CO[C@H]1CN(C)C(=O)NC1CCCC1	15
COCC#Cc1ccc([C@H]2[C@H]3CN(C(=O)C4CCCC4)CC(=O)N3[C@H]2CO)cc1	-3
SMILES	BL2 CD40 inh
COc1ccc(/C=N/NC(=O)c2nonc2C)cc1	64*
C[C@H]1CN(C)C(=O)c2cc(N(C)C)ccc2O[C@@H]1CN(C)C	-41
Cc1ccnc(NC(=O)c2cc3ccccc3o2)c1	88*
O=C(N/N=C/c1cccnc1)c1ccc2c(c1)OCO2	-33
CNC(=O)C1OC(n2cnc3c(NCc4cccc(I)c4)nc(Cl)nc32)C(O)C1O (centres undefined)	5[25 µM]
C(=C\c1ccc2ccccc2n1)/c1ccccc1	28
N#C[C@H]1[C@H](c2ccccc2C2=CCCC2)[C@H](CO)N1C(=O)NC1CCCCC1	11[25 µM]
O=C1C=CC(=O)N1CCCCCCCCCCN1C(=O)C=CC1=O	110*
C/C(=N/NC(=O)c1ccccn1)c1ccco1	18
CC1(C)CC[C@]2(C(=O)n3ccnc3)CC[C@]3(C)[C@H](C(=O)C=C4[C@@]5(C)C=C(C#N)C(=O)C(C)(C)[C@@H]5CC[C@]43C)[C@@H]2C1	92*
C[C@H](CO)N1C[C@H](C)[C@H](CN(C)CC2CCCCC2)Oc2ccc(NC(=O)Nc3ccc(C(F)(F)F)cc3)cc2C1=O	69*
Cc1c(C(=O)OC2CCCC2C)[nH]c2c1C(=O)CCC2 (centres undefined)	-57
O=C(Cc1ccncc1)N1C[C@@H]2N[C@H](C1)C2c1ccc(-c2ccncc2)cc1 (some centres undefined)	-4
C[C@@H]1CN(C)C(=O)Cc2cc(NS(C)(=O)=O)ccc2O[C@H]1CN(C)S(C)(=O)=O	2
C/C=C/c1ccc([C@H]2[C@@H](CO)N(C(=O)NC(C)C)[C@H]2CNC(C)=O)cc1	12[25 µM]
CC(=O)N(C)C[C@H]1Oc2ccc(N(S(C)(=O)=O)S(C)(=O)=O)cc2C(=O)N(C)C[C@@H]1C	18
CC(C)(C)N1CC(c2nc3ccccc3n2Cc2ccccc2)CC1=O (centres undefined)	14
C[C@H](CO)N1C[C@H](C)[C@H](CN(C)C(=O)c2ccncc2)OCCCC[C@H](C)Oc2ccc(NS(=O)(=O)c3cccs3)cc2C1=O	-12[25 µM]
CCCNC(=O)N1[C@H](CO)[C@H](c2ccccc2-c2cccc(OC)c2)[C@@H]1C#N	36[25 µM]
COCC(=O)Nc1ccc2c(c1)OC[C@@H](C)N(CCc1ccccc1)C[C@@H](C)[C@H](OC)CN(C)C2=O	6
COc1ccc(OC)c(NC(=O)CN(Cc2ccc(F)cc2)C2CCCCC2)c1	20
Oc1[nH]c2ccccc2c1N=Nc1ccccc1	-73
CC(=O)c1cc(-c2ccccc2)n(CCC(=O)NC2CCCCCCC2)c1C	2
O=C1C(=C(I)I)c2ccccc2-c2ccccc21	106*
O=C(C1CCOCC1)N1CC(=O)N2[C@H](CO)[C@H](c3ccc(C#CCc4ccccc4)cc3)[C@@H]2C1	-11[25 µM]
SMILES	BL2 CD40 inh
COc1ccc(C=C(C(C)=O)C(=O)c2ccccc2)cc1	3
C[C@H](CO)N1C[C@H](C)[C@H](CN(C)S(=O)(=O)c2ccc(Cl)cc2)Oc2c(NC(=O)Nc3ccc(F)cc3)cccc2C1=O	85*[25 µM]
CCC(=O)N1CC2(C1)[C@@H](c1ccc(-c3cccc(C)c3)cc1)[C@H](CO)N2S(C)(=O)=O	-3[25 µM]
CC(C)NC(=O)Nc1cccc2c1O[C@H](CN(C)C(=O)OC(C)(C)C)[C@H](C)CN(C)C2=O	-106
CC(=O)OC1C(=O)C2(C)C(O)CC3OCC3(OC(C)=O)C2C(OC(=O)c2ccccc2)C2(O)CC(OC(=O)C(O)C(NC(=O)c3ccccc3)c3ccccc3)C(C)=C1C2(C)C (centres undefined)	4[25 µM]
O=C(C1CCOCC1)N1CC(=O)N2[C@@H](CO)[C@H](c3ccc(C#CC4CCCC4)cc3)[C@@H]2C1	-9
C[C@H](CO)N1C[C@H](C)[C@H](CN(C)C(=O)Nc2ccnc(N3CCOCC3)c2)OCc2cn(nn2)CCCC1=O	4[25 µM]
N#C[C@@H]1[C@@H](c2ccccc2C2=CCCCC2)[C@H](CO)N1S(=O)(=O)c1ccccc1	6[25 µM]
